SW480 rereplic = inducers of DNA re-replication in SW480 colon cancer cells | SW480 DNA re-replication, Hoechst DNA content imaging, 48 h | Potency, µM (doses to about 46.1 µM), without a hit: at the highest dose re-replication activation, hits mostly activators | 1.8% of 340,000 active; also: % of control where 0% means no effect; nearly all actives have a fitted effect of over 55% in size
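Hoechst fluorescence of nuclei (405 nm excitation, 500-530 nm emission) measured by plate-scanning imager after 48 hr compound exposure at 37 C; re-replication scored as increased number of nuclei with elevated intensity.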
KB-V1 cytotox = KB-V1 MDR subline cytotoxicity. 3.4% of 400,000 active. KB-V1 MDR cells viability, CellTiter-Glo, 72 h. AID 1347076. Potency, µM (series often up to 46.1 µM), actives largely listed as cytotoxic; also: % is scaled to controls: 0 for no effect and ±100 for the full control effect; nearly all actives have a fitted effect of over 60% in size
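KB-V1 cells (P-gp-expressing MDR subline of KB-3-1) in phenol-red-free DMEM with 10% FBS were exposed to library compounds over a concentration series for 72 h at 37 degrees C. Viability read by CellTiter-Glo luminescence; concentration-effect curves fitted after normalization.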
HT1080NT lethal = kills 2HG-producing HT-1080-NT fibrosarcoma cells; HT-1080-NT fibrosarcoma viability, CellTiter-Glo ATP luminescence, 48 h; Potency, µM (top dose mostly 46.1 µM), for inactives: at the top dose activity, negative = less viability, usual class: cytotoxic; 1.6% of 360,000 active; AID 686970;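 also: NT is the 2HG producing partner of a matched IDH1 knockdown line; 0% = DMSO-treated cells and -100% = media-only wells without cells; nearly all actives have a fitted effect of over 55% in size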
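A 48-hour cytotoxicity screen used HT-1080-NT cells plated 2 hours before compound delivery. ATP-based CellTiter-Glo luminescence measured viability, normalized to DMSO and no-cell controls.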
MCF10A rereplic = inducers of DNA re-replication in MCF 10A breast cells; MCF 10A DNA re-replication, Hoechst nuclear intensity, 48 h; AID 624296; 2.9% of 350,000 active; Potency, µM (highest dose often 46.1 µM), inactives show at the top dose activity, positive = re-replication, hits mostly activators; also: % of control where 0% means no effect; nearly all actives have a fitted effect of over 50% in size
HT1080 IDH1KD tx = HT-1080 IDH1 knockdown cell toxicity (counter line); Potency, µM (highest dose often 46.1 µM), inactives show at the highest dose activity, negative = toxicity, hits mostly cytotoxic; HT-1080 IDH1 knockdown viability, ATP luminescence, 48 h; 2% of 360,000 active;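 also: 0% = DMSO wells and -100% = cell-free medium wells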
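Cytotoxicity counter-line: IDH1KD HT-1080, 48 h, CellTiter-Glo. Curves classed by r2, magnitude and activity.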
KB-3-1 cytotox = kills parental KB-3-1 adenocarcinoma cells; Potency, µM (titrated, usually from 46.1 µM), usual class: cytotoxic; KB-3-1 viability, CellTiter-Glo ATP luminescence, 72 h; 1.4% of 400,000 active; AID 1347075; also: % is scaled to controls: 0 for no effect and ±100 for the full control effect; nearly all actives have a fitted effect of over 60% in size
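KB-3-1 cells, DMEM (no phenol red) + 10% FBS; compound by pin transfer, 72 h, 37 °C. Readout: CellTiter-Glo luminescence after 10 min. Data normalized, curve-fitted.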
An asterisk follows results filed as active; i = inactive; ? = inconclusive; · = not tested or not shown. This is a sample that favours compounds with a hit; in the whole collection about 8% have one here. Calls follow the shape of the dose curve; as a rule, active = well fitted curve in the direction sought with a large enough effect; inconclusive = small, poorly fitted or top-dose-only effect, or another doubt; inactive = no such curve, though single readings can be large; an effect the other way counts as inactive or inconclusive. Potency is read from the fitted curve at half-maximal effect.

SMILES	SW480 rereplic	KB-V1 cytotox	HT1080NT lethal	MCF10A rereplic	HT1080 IDH1KD tx	KB-3-1 cytotox
CCN(CC)S(=O)(=O)c1ccc(-c2nnc(SCC(=O)N3c4ccccc4CC3C)o2)cc1 (stereo not drawn)	5%	?	-15%	-19%	-2%	i
Cn1c(CN2CCOCC2)nc2cc(NC(=O)c3ccc(F)cc3)ccc21	-27%	16µM*	-10%	12%	0%	i
CC1=C(c2ccccc2)CCC1=O	1%	?	10%	-4%	5%	i
O=C/C(=C\Nc1ccc(Cl)cn1)c1nc2ccccc2o1	13%	i	-30%	?	-28%	i
CCCCNc1nc2c(S(=O)(=O)c3ccc(Br)cc3)nnn2c2ccsc12	·	i	·	·	·	i
COc1cccc(-c2cc(=O)c3cc(NC(=O)c4ccc(N(C)C)cc4)ccc3[nH]2)c1	0.58µM*	i	1.3µM*	0.41µM*	0.73µM*	i
CCN(CC)C(=O)Cn1c(SCCOc2ccc(Cl)cc2)nc2ccccc21	·	i	·	·	·	i
COc1ccc(NC(C)=O)cc1NS(=O)(=O)c1ccc2c(c1)OCCO2	?	i	-2%	11%	-6%	?
COc1cc(Cl)c(C)cc1NC(=O)CN1C(=O)C2CCCCC2C1=O (stereo not drawn)	2%	23µM*	1%	-4%	-2%	i
S=C(Nc1ccc2nsnc2c1)NC1CCCCC1	6%	16µM*	23%	-37%	17%	i
COc1ccccc1NC(=O)COC(=O)c1ccccc1OCC(=O)Nc1ccc(SC(F)F)cc1	-1%	13µM*	19%	-34%	?	i
CCOC(=O)c1c(NS(=O)(=O)c2ccc(Br)cc2)sc2c1CCC2	1%	i	-1%	?	3%	i
COCCN1CCC(CNCc2cn[nH]c2-c2ccc(C)c(C)c2)C1 (stereo not drawn)	-9%	?	-18%	2%	-14%	i
CCCCn1nc(C(=O)N(C)CC(=O)Nc2ccc(F)c(F)c2F)ccc1=O	-6%	15µM*	10%	-6%	-7%	i
CCOC(=O)c1cc(-c2ccccc2)nc2nc(N3CCCCC3)sc12	4%	i	8%	9.2µM*	10%	i
CC(=O)Nc1ccc(NC(=O)/C=C/c2ccc3c(c2)OCO3)cc1	0%	i	?	?	-19%	i
CCOC(=O)C1(Nc2nccs2)Sc2ccccc2NC1=O (stereo not drawn)	15µM*	?	10µM*	13µM*	8.2µM*	5.8µM*
Cc1ccc(OCCN2C(=O)C(=O)c3cc(C)ccc32)cc1	13µM*	?	-27%	7.3µM*	?	?
CCOC(=O)COc1ccccc1/C=C\[N+](=O)[O-]	4.1µM*	15µM*	8.2µM*	?	2.9µM*	9.2µM*
Cc1cc(NC(=O)Nc2nc3c(s2)CCCCCC3)ccc1Br	·	i	·	·	·	i
CCCCN(C)S(=O)(=O)c1ccc(NC2=NS(=O)(=O)c3ccccc32)cc1	·	i	·	·	·	i
Cn1cc(C(=O)[C@@H]2CCc3[nH]cnc3C2)c2ccccc21	0%	·	·	12%	·	·
O=[N+]([O-])c1cccc(C2NCC(c3ccccc3Cl)c3c2[nH]c2ccccc32)c1 (stereo not drawn)	?	16µM*	?	?	26µM*	i
CC(Oc1ccc(Cl)cc1Cl)C(=O)NCc1ccncc1 (stereo not drawn)	-2%	21µM*	0%	-1%	-6%	i
O=C(CS(=O)(=O)c1ccccc1)Nc1ncc([N+](=O)[O-])s1	0%	i	11%	-2%	14%	i
SMILES	SW480 rereplic	KB-V1 cytotox	HT1080NT lethal	MCF10A rereplic	HT1080 IDH1KD tx	KB-3-1 cytotox
CCOC(=O)c1c(-c2ccccc2)nc2cc(C)ccn12	-3%	15µM*	-23%	?	?	i
COc1ccc2ccccc2c1/C=N/NC(=O)c1nnn(-c2nonc2N)c1C(C)C	-7%	?	-18%	?	?	i
Cc1ccccc1Cn1cnc2c(NS(C)(=O)=O)c(C)c(C)cc21	-10%	16µM*	-7%	?	-11%	?
CC1(C)OC2OC(C(=O)N/N=C/c3cc(Br)ccc3O)C3OC(C)(C)OC3C2O1 (stereo not drawn)	16µM*	9.2µM*	-19%	?	?	i
CCOC(=O)c1ccc(Nc2c(-c3ccc(N(C)C)cc3)nc3nc[nH]n23)cc1	·	i	·	·	·	i
Cc1ccc(S(=O)(=O)N(C)c2ccc3sc(C)nc3c2)cc1	?	i	?	9.2µM*	?	i
O=C(c1[nH]nc2c1CCc1ccccc1-2)N1CCN(Cc2ccc3c(c2)OCO3)CC1	19%	?	?	10%	?	12µM*
CCC(=O)N1CCN(c2ccc(Cl)cc2NC(=O)c2ccc3c(c2)OCCO3)CC1	-3%	5.2µM*	-1%	7%	-10%	i
N=c1c(C(=O)NCCN2CCOCC2)cc2c(=O)n3ccccc3nc2n1CCCN1CCOCC1	0.65µM*	i	7%	0.18µM*	9%	i
O=C(O)C1C2C=CC(C2)C1C(=O)NCCC1=CCCCC1 (stereo not drawn)	-3%	i	13%	?	7%	i
COc1ccc(-c2noc(-c3ccc(NCc4ccco4)c([N+](=O)[O-])c3)n2)cc1OC	·	i	·	·	·	i
O=C(c1ccc2c(c1)[nH]c(=S)n1c3ccccc3nc21)N1CCN(c2ncccn2)CC1	-11%	i	-13%	9.2µM*	-2%	i
COc1ccc(-c2nc3ccccc3o2)cc1NC(=O)c1ccc(-c2cccc(Cl)c2C)o1	·	i	·	·	·	i
CC(C)Oc1ccc(C(CCN)C2CCCCC2)cc1 (stereo not drawn)	?	16µM*	15µM*	?	15µM*	?
Cc1cc(C)c(NC(=O)CSc2ncc(S(=O)(=O)c3ccc(C(C)(C)C)cc3)c(=O)[nH]2)c(C)c1	·	i	·	·	·	i
COc1ccc(-c2nc3sc(CCNC(=O)c4cccc(C(F)(F)F)c4)c(C)n3n2)cc1	·	i	·	·	·	i
CCCC(=O)NC(=S)Nc1c(C)cc(Br)cc1C	15%	?	0%	2%	-4%	18µM*
O=C(NCCCN1CCOCC1)c1cc2c([nH]c3ccccc32)c(-c2cccc(Br)c2)n1	16%	?	?	4.6µM*	?	?
Cc1[nH]c(=S)c(C#N)c2c1CCCC2	13%	i	0%	1%	0%	i
CC(NC(=O)c1ccc(Cl)cc1)C(=O)NC1=NCCS1 (stereo not drawn)	0%	i	7%	17%	6%	i
Cc1ccc(CNC(=O)/C=C/c2ccc(S(=O)(=O)N3CCOCC3)cc2)cc1	0.82µM*	i	26%	?	23%	i
CCCCCn1c2c(c(=N)c3ccccc31)CCC2	-3%	?	?	-34%	2.9µM*	3.7µM*
COc1ccc(CNC(=O)c2cc3c(=O)n4ccccc4nc3n(Cc3cccnc3)c2=N)cc1	18%	i	4%	?	-6%	i

High-throughput results from PubChem.
